# Source: PubChem BioAssay (Broad Institute)
# A1 inh – A1 inhibition. MEF A1-2A-BIM cells, caspase-Glo luminescence, 3 h; percent of clofoctol signal, DMSO as zero. caspase activation, % (concentration not given with the values). 0.51% of 21,000 active;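 active means most replicate scores above 10, or exactly half above 10 with mean activity above 10; inconclusive means mean activity below 10 while half the replicates exceed 10; inactive means most replicate scores below 10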;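 further: effector caspase 3 and 7 activity cleaving a DEVD luciferin substrate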
# BJeLR viab HTS – BJeLR cell viability reduction | BJeLR fibroblasts viability, CellTiterGlo ATP luminescence, 48 h; HRASV12, hTERT and SV40 LT/ST transformed | viability loss activity score, % (concentration not given with the values) | 0.64% of 30,000 active | AID 2275; in the data active means viability loss activity score above about 50%; inconclusive means no clear call, values can overlap the other calls; inactive means below about 35%;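 further: higher score means fewer live cells and less ATP luminescence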
# The depositor's hits bear a star; ? = inconclusive; / = no result shown. Hits are enriched below; roughly 0.86% of the tested compounds scored in any of these assays.
SMILES,A1 inh,BJeLR viab HTS
Cc1cc(S(N)(=O)=O)c2ncccc2c1,-0.6,4.5
O=C1c2ccccc2C(=O)N1CC12CC3CC(CC(C3)C1)C2,-0.2,1.7
CO[C@@]12[C@H](COC(N)=O)C3=C(C(=O)C(C)=C(N)C3=O)N1C[C@@H]1N[C@@H]12,-0.9,58.5*
COc1cccc2c1C(c1ccc3c(c1O)C(=O)CC(C)C3O)OC2=O (stereo unspecified),0.9,1.2
COc1cccc2c1C(=O)c1c(O)c3c(c(O)c1C2=O)C[C@@](O)(C(=O)CO)C[C@@H]3O[C@H]1C[C@H](N)[C@H](O)[C@H](C)O1,16.4*,108.7*
CCc1c(C)c(C#N)c2nc3ccccc3n2c1N1CCN(CCO)CC1,/,-1.0
COc1ccc(N2CC(C(=O)OCC(=O)Nc3ccccc3C(F)(F)F)CC2=O)cc1 (stereo unspecified),1.1,-2.3
N#CC(C(=O)c1cccc(C(F)(F)F)c1)=C1SCCCCS1,0.2,-8.6
Cc1cc(C)c(C#N)c(Sc2ncnc3c2nnn3Cc2ccccc2)n1,9.8*,32.5
COc1cccc2c1C(=O)c1c(O)c3c(c(O)c1C2=O)C[C@@](O)(C(=O)CO)C[C@@H]3OC1CC(N)C(O)C(C)O1 (stereo partly specified),14.7*,105.7*
N#CCSc1nc2ccccc2c(=O)n1CCCC(=O)NCc1ccco1,-0.7,-4.5
CS(=O)c1sc(C(=O)OCc2ccccc2)c2c1C(=O)CC(C)(C)C2 (stereo unspecified),4.1,116.4*
O=C(O)c1ccc2c(c1)N(Cc1ccc(Cl)cc1)CCS2,0.4,-2.0
CCOC(=O)c1oc2c(CN3CCN(C)CC3)c(O)ccc2c(=O)c1-c1ccc(OC)cc1,/,-1.2
COC(=O)c1ccc(/C=C2/NC(=O)N(Cc3ccc(Br)cc3)C2=O)cc1,/,1.4
